Source: PubChem BioAssay (NCI)
Values joined by “and” are separate entries in the source; they are usually repeats but may differ in a detail not shown here. Equal entries are not always repeated. This is part of a sample that, as a whole, favours compounds with a hit. Of some 83,000 tested, about 20% had one in any assay.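 Compound tested at a single concentration for 48 hours in 96-well plates; a percent growth value below 10 was scored as active.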 Active and inactive are the calls of the source.

Tested on: HL-60(TB) leukemia
Assay: NCI-60 one-dose screen, 48 h (100 = growth as untreated, 0 = no growth, -100 = all killed)
Details: 10 µM unless noted

Q: Which growth does the source give for `COc1ccc(C(C)=O)cc1S(=O)(=O)Nc1c(N)nc(SC)[nH]c1=O` here?
A: Its growth is 96.8% (inactive).

Q: `COc1ccc(N=C2NN=C(c3ccc(F)cc3)CS2)cc1OC` was tested. Which growth did it give?
A: The growth was 84.5% (inactive).

Q: Which growth does the source give for `c1cc[n+](C2c3ccccc3C([n+]3ccccc3)c3ccccc32)cc1` (stereo not given) here?
A: Its growth is 88.3% (inactive).

Q: How did the growth turn out when `Cn1c(SSc2ccc(-c3cccnc3)n2C)ccc1-c1cccnc1` was run?
A: The growth was 62.8% (inactive) and -32.2% (active).

Q: For `COc1ccc(-c2csc(NC(=O)c3ccc(Cc4n[nH]c(=O)c5cccnc45)cc3)n2)cc1`, which growth is on record?
A: Its growth is 104% (inactive).

Q: Which growth does the source give for `CCOc1ccc(N(C)c2ccc(/C=C/C3=[N+](C)c4ccccc4C3(C)C)cc2)cc1` here?
A: Its growth is -43.5% (active).

Q: With `N#C/C(=C/c1ccc([N+](=O)[O-])cc1)n1nnc2cc(F)c(F)cc21` as the compound, how does the growth read?
A: The growth was 62.7% (inactive).

Q: Which growth does the source give for `CC(C)(C)CC(C)(C)c1ccc(OCCOCC[N+](C)(C)CC(=O)[O-])cc1` here?
A: The growth was 96.1% (inactive).

Q: `COc1cc(NCCCCC(C)N)c2nccc(C)c2c1` (stereo not given) was tested. Which growth did it give?
A: The growth was 96.7% (inactive).

Q: For `CCn1cc(C(=O)N/N=C/c2cccs2)c(=O)c2cc(F)c(N3CCNC(C)C3)c(F)c21` (stereo not given), which growth is on record?
A: The growth was 105% (inactive).

Q: With `O=C1OC2(c3ccccc31)c1ccc(O)c(O)c1Oc1c2ccc(O)c1O` as the compound, how does the growth read?
A: The growth was 98.6% (inactive) and 117% (inactive).

Q: How did the growth turn out when `O=C1/C(=C/c2ccc(Cl)c(Cl)c2)CN(C(=O)C(Cl)Cl)C/C1=C\c1ccc(Cl)c(Cl)c1` was run?
A: Its growth is -15.2% (active).

Q: Which growth does the source give for `COc1ccc2c(c1)C(=O)/C(=C/c1cccc(OCC(=O)c3ccccc3)c1)O2` here?
A: The growth was -80.5% (active).

Q: `O=C(Nc1nc2ccc(F)cc2s1)c1cccnc1Nc1ccc(Cl)cc1` was tested. Which growth did it give?
A: The growth was 33.3% (inactive).

Q: With `CC(C)(C)NC(C1=CC(C)(C)c2ccccc2C1=O)c1ccccc1` (stereo not given) as the compound, how does the growth read?
A: Its growth is -45.2% (active).

Q: Which growth does the source give for `COC(=O)[C@]12CC[C@@H](C)[C@H](C)[C@@H]1C1=CC[C@@H]3[C@@]4(C)C/C(=N\O)[C@H](O)[C@@]5(C)COC(=C45)C[C@@]3(C)[C@]1(C)CC2` here?
A: Its growth is -59.8% (active).

Q: `COc1cc(-c2cc(=O)oc3cc(O)ccc23)c(OC)c2c1OCO2` was tested. Which growth did it give?
A: Its growth is 103% (inactive).

Q: For `Cc1ccc(C)c2c1C(=O)OC2=O`, which growth is on record?
A: Its growth is 29.7% (inactive).

Q: `Cc1ccc(/C=C2\CN(C(=O)OC(C)(C)C)C/C(=C\c3ccc(C)cc3)C2=O)cc1` was tested. Which growth did it give?
A: The growth was 41.9% (inactive).

Q: `COc1ccc(/C=N/C2=C(C#N)C(c3ccccc3[N+](=O)[O-])c3ccc4ccccc4c3O2)cc1` (stereo not given) was tested. Which growth did it give?
A: The growth was 100% (inactive).

Q: Which growth does the source give for `O=C(O)c1ccc(OCc2ccccc2)cc1` here?
A: Its growth is 103% (inactive).

Q: Which growth does the source give for `O=C(N/N=C/c1cc(Cl)ccc1O)C(=O)N/N=C/c1cc(Cl)ccc1O` here?
A: The growth was 46.1% (inactive).

Q: Which growth does the source give for `O=c1c(N=Nc2nccs2)c(-c2ccccc2)[nH]n1-c1nc(-c2ccccc2)cs1` here?
A: The growth was 15.8% (inactive).

Q: How did the growth turn out when `COc1c(B(O)O)cccc1-c1nc2ccc3[nH]ncc3c2c2c1CCC2` was run?
A: The growth was 61.6% (inactive).

Q: `Cc1[nH]c2ccc(F)cc2c1CCNC(=O)C1CCN(C(=O)c2ccccc2)C1` (stereo not given) was tested. Which growth did it give?
A: Its growth is 107% [25 µM] (inactive).

Q: Which growth does the source give for `C=CC(=O)N1CCC[C@H](n2c(=O)n(-c3ccc(Oc4ccccc4)cc3)c3c(N)ncnc32)C1` here?
A: The growth was 92.4% (inactive).

Q: With `CCOc1ccc2nc3cc(N)ccc3c(N)c2c1` as the compound, how does the growth read?
A: The growth was 117% (inactive) and 86.7% (inactive).

Q: `COc1ccc(-c2c(C)noc2-c2ccc(O)cc2O)cc1` was tested. Which growth did it give?
A: The growth was 64.9% (inactive).

Q: Which growth does the source give for `COc1ccc(C(=O)C(O)c2ccc(OC)cc2)cc1` (stereo not given) here?
A: Its growth is 97.2% (inactive) and 94.5% (inactive).

Q: `CNCc1cccc2c1OCCOCCOCCN(CCN1CCOCC1)S(=O)(=O)c1ccc(cc1)-c1cnc(N)c(n1)C(=O)N2` was tested. Which growth did it give?
A: The growth was -23.5% (active).

Q: With `COc1ccc2c(c1)c(-c1noc(C(=O)c3cn(C)c4ccc(Br)cc34)n1)cn2C` as the compound, how does the growth read?
A: The growth was 84.4% (inactive).

Q: Which growth does the source give for `COc1ccc(CC(=O)Nc2nn3c(-c4cc(C(F)(F)F)cc(C(F)(F)F)c4)nnc3s2)cc1` here?
A: The growth was 52% (inactive).

Q: With `COc1ccc(-c2nsc3c2NC(=O)CC3c2ccc3c(c2)OCCO3)cc1` (stereo not given) as the compound, how does the growth read?
A: The growth was 13% (inactive).

Q: With `NC(N)=Nc1ccc(S(=O)(=O)O)cc1` as the compound, how does the growth read?
A: Its growth is 108% (inactive).

Q: For `CC(CCc1ccc(Cl)c(Cl)c1)NCc1ccc(C(C)(C)C)cc1` (stereo not given), which growth is on record?
A: The growth was 46.2% (inactive).

Q: With `Cc1ccc2sc3c(NCCCNCCO)nc4ccccc4c3c(=O)c2c1` as the compound, how does the growth read?
A: The growth was -0.607% (active).

Q: `N=c1ccc2nc3c(cc(N)c4ccccc43)oc-2c1` was tested. Which growth did it give?
A: The growth was -48.4% (active).

Q: `CNc1ccc(O)cc1` was tested. Which growth did it give?
A: The growth was 103% (inactive) and 93% (inactive).

Q: For `O=C1Nc2ccccc2/C1=C/c1cccn1CCCCn1c2ccccc2c(=O)c2ccccc21`, which growth is on record?
A: The growth was 60.2% (inactive).

Q: Which growth does the source give for `Cc1cc(C)cc(S(=O)(=O)n2ccc(-c3ccc4c(c3)CCC(C)(C)O4)n2)c1` here?
A: The growth was 99.8% (inactive).
